# Laboratory results published in PubChem BioAssay.
# Several values for one entry are separate records, joined by “and”; a condition that tells them apart may be missing. Equal entries are not always repeated. For some assays here: Results with a measured potency or affinity are listed apart. Activity calls are given as the source filed them. Unless noted, no rule for the calls is given here.
# How the values were obtained:
# [1] = Cy5 fluorescence interference with SSB-bound oligo, artefact control for HCV NS3 helicase inhibitor project, biochemical, NIH Clinical Collection, E. coli SSB (AID 743268)
# [2] = tested on: Hepatitis C virus NS3 helicase; assay: HCV NS3 helicase inhibitors, primary screen, biochemical, fluorescence polarization, NIH Clinical Collection (AID 743270); conditions: NS3 helicase binding to Cy5-dT15 DNA, stronger effect = higher value, concentration not given here
# [3] = molecular target: Single-stranded DNA-binding protein (Escherichia coli (strain K12)) (UniProt P0AGE0); assay: E. coli SSB displacement from DNA, counter-screen for HCV NS3 helicase inhibitor project, biochemical, fluorescence polarization, NIH Clinical Collection (AID 743271; in the data active = inhibition above about 28%); conditions: stronger effect = higher value, concentration not given here
# [4] = fluorescence interference in NS3h assay format, artefact control for HCV NS3 helicase inhibitor project, biochemical, NIH Clinical Collection (AID 743272); conditions: fluorescence interference counterscreen, stronger effect = lower value;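 also: HCV NS3 helicase with a Cy5 labelled single stranded DNA probe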
# [5] = modulation of C. elegans fzo-1 (AID 1259413);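 also: fzo-1 mutant C. elegans worms in liquid wells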; conditions: C. elegans fzo-1 modulator screen, mean read-out; stronger effect = higher value
# [6] = molecular target: NAD(+) hydrolase SARM1 (Homo sapiens) (UniProt Q6SZW1); assay: SARM1 TIR NADase inhibitors, cell lysate, NAD-Glo luminescence (AID 1508614;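 active = compound whose remaining NAD level is above about 45 nM, limit read from the data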;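 also: higher remaining NAD means stronger inhibition of SARM1 NADase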); conditions: SAM-TIR HEK293T lysate NADase, at 1 µM, stronger effect = higher value
# Chain of NAD(+) hydrolase SARM1 (Homo sapiens) (Q6SZW1 whole entry, looked up, the tested form may be a part): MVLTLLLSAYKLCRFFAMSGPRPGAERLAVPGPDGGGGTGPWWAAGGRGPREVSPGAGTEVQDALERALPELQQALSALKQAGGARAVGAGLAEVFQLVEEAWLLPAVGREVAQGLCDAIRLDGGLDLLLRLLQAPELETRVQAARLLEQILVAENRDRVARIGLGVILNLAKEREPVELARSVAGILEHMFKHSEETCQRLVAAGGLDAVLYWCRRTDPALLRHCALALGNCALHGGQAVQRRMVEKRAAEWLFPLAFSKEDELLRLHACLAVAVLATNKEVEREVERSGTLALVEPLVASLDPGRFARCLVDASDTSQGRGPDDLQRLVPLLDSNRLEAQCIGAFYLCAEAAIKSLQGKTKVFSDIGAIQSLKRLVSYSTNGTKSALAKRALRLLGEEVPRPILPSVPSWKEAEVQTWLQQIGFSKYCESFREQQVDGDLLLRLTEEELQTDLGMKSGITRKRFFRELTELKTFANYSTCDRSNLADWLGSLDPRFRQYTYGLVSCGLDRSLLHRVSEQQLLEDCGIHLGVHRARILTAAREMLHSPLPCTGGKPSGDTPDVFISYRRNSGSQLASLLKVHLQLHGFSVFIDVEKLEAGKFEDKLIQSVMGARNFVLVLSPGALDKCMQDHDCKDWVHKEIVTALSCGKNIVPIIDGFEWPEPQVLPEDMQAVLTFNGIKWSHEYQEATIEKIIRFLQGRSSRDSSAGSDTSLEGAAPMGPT
# [7] = molecular target: Mitogen-activated protein kinase 7 (Homo sapiens) (UniProt Q13164); assay: ERK5 transactivation activators in reporter cells, primary screen, cell-based, HTS (AID 1508626;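 active = luciferase signal above three times the same-plate solvent-only control wells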;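 also: luciferase driven by Gal4-ERK5 fusion binding five Gal4 sites before minimal TATA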); conditions: HeLa Gal4-ERK5 transactivation, 18 h, at 5 µM, stronger effect = higher value
# Chain of Mitogen-activated protein kinase 7 (Homo sapiens) (Q13164 whole entry, looked up, the tested form may be a part): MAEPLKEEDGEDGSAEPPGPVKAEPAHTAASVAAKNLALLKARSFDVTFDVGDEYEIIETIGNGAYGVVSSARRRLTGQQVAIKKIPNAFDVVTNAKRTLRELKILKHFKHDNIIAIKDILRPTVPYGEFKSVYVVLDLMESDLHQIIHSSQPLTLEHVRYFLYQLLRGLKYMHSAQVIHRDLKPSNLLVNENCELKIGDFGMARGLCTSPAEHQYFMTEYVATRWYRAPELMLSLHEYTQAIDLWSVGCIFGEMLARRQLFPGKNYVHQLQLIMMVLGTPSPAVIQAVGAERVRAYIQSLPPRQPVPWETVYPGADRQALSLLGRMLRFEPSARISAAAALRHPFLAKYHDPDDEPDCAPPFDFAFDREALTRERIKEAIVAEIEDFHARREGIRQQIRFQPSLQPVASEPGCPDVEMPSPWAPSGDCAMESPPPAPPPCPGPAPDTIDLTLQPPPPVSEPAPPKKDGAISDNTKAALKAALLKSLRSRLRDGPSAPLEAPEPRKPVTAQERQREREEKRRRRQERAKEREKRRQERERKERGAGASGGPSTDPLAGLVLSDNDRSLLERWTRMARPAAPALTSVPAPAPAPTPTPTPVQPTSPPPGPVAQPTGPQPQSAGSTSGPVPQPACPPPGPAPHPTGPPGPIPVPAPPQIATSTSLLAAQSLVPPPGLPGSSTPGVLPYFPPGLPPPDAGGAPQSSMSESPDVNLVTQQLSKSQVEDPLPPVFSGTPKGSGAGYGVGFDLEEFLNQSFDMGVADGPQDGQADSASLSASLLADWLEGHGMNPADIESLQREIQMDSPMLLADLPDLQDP
# R275C/beta2Delta = assay: modulators of BK channel variants, profiling panel, selectivity assay, cell-based, U2OS BacMam, thallium flux, beta subunits (AID 1259406;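 active = thallium flux through the channel raised or lowered by more than 3 SD from vehicle-only wells, actives on both sides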;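 also: initial slope of Thallos dye fluorescence rise after thallium is added; log ratio against the mean of 0.3% DMSO vehicle wells on the same plate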); conditions: at 30 µM
# R275C/beta4 = assay: as above; conditions: at 30 µM
# R275C/Slo1WT/beta2 = assay: as above; conditions: at 30 µM
# [8] = polyglutamine-triggered caspase-3 activation inhibitors, cell-based (AID 1583); conditions: polyglutamine-induced caspase-3 activation, cell assay; stronger effect = higher value;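 tested at 10 µM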
# [9] = suppressors of polyQ aggregation in yeast, 75Q-TubU reporter (AID 1593); conditions: Yeast 75Q polyglutamine aggregation reporter
# [10] = rescue of polyQ-huntingtin neuronal dysfunction in worms, whole organism, C. elegans mechanosensory neurons, N-terminal huntingtin (AID 1599); conditions: touch response, stronger effect = higher value
# [11] = inhibitors of mitochondrial cytochrome c release, biochemical, purified mitochondria (AID 1603); conditions: stronger effect = lower value;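 also: mouse liver mitochondria challenged with calcium chloride; signal normalized to the plate average as 100%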
# [12] = inhibitors of polyQ protein aggregation (AID 1604); conditions: polyglutamine-induced protein aggregation inhibition assay; stronger effect = higher value; tested at 2.5 µM
# [13] = enhancers of glutamate uptake in motor neurons, MN-1 cell line (AID 1612); conditions: MN-1 motor neuron cells, stronger effect = higher value;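 also: tested at 1 µM final; 0% = mean of DMSO vehicle wells on each plate; positive means more glutamate uptake than control and negative means less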
# [14] = suppressors of polyglutamine aggregation in yeast, 75Q-TubH (AID 1616); conditions: S. cerevisiae 75Q-TubH polyglutamine aggregation suppression; stronger effect = higher value
# [15] = hESC survival regulators, cell-based (AID 493140); conditions: human embryonic stem cell survival screen; stronger effect = higher value;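 also: cells exposed to compounds for four days before counting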
# [16] = viability rescue of complex I mutant cybrids, primary screen, cell-based, galactose medium, ATP luminescence (AID 1645843;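 active = z-score of at least 1.8 in each of two replicates, scored against plate mean and spread of sample wells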;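 also: positive z means more ATP and so rescue of galactose-driven cybrid death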); conditions: complex I mutant cybrid cells, 72 h, stronger effect = higher value
Compound,fluorescence ratio [1],inhibition [2],inhibition [3],fluorescence ratio [4],mean signal [5],remaining NAD [6],luciferase signal [7],log fold change Tl+ flux (R275C/beta2Delta),log fold change Tl+ flux (R275C/beta4),log fold change Tl+ flux (R275C/Slo1WT/beta2),inhibition [8] [%],score [9],rescue above control [10],cytochrome c release ratio [11],inhibition of aggregation [12] [%],glutamate uptake change [13] [%],aggregation suppression score [14],survival [15],z-score [16]
COc1ccccc1OCCNCC(O)COc1cccc2[nH]c3ccccc3c12 (configuration not stated),0.92 (inactive),1.19% (inactive),6.83% (inactive),0.94 (inactive),201 (inactive),14 nM (inactive) and 10 nM (inactive),340 AU (inactive),0.0657 (inactive),0.216 (active),0.0443 (inactive),–,–,–,–,–,–,–,–,–
CCc1cc(C(N)=S)ccn1,1.03 (inactive),-4.09% (inactive),-4.29% (inactive),1.01 (inactive),267 (inactive),10 nM (inactive),40 AU (inactive),-0.00222 (inactive),0.0412 (inactive),0.00968 (inactive),13.5,1.02,-3.77,1.06,78.8,15.8,1.09,9.25 (inactive),0.725 (inactive)
CCN(Cc1ccncc1)C(=O)C(CO)c1ccccc1 (configuration not stated),1.06 (inactive),-2.27% (inactive),-5.05% (inactive),1.03 (inactive),244 (inactive),10 nM (inactive),108 AU (inactive),0.0198 (inactive),0.0153 (inactive),0.0191 (inactive),24.2,1.22,-3.59,1.14,87,-2.09,1.36,16.4 (inactive),–
O=C(C1CCCCC1)N1CC(=O)N2CCc3ccccc3C2C1 (configuration not stated),0.91 (inactive),-5.91% (inactive),-2% (inactive),0.91 (inactive),236 (inactive),10 nM (inactive),32 AU (inactive),-0.0208 (inactive),0.0526 (inactive),0.0259 (inactive),2.42,0.82,-8.41,0.99,65.4,7.89,0.607,12.2 (inactive),1.16 (inactive) and -1.2 (inactive) and 1.07 (inactive)
N[C@@H](Cc1cc(I)c(Oc2cc(I)c(O)c(I)c2)c(I)c1)C(=O)O,0.87 (inactive),0.45% (inactive),0.29% (inactive),0.88 (inactive),252 (inactive),10 nM (inactive),112 AU (inactive),0.134 (active),0.234 (active),0.0236 (inactive),–,–,–,–,–,–,–,–,-1.38 (inactive) and -0.805 (inactive)
